Values joined by “and” are separate entries in the source; they are usually repeats but may differ in a detail not shown here. Equal values may be shown once. Records with an inconclusive call do not appear. Entries that show only a call come without a potency. Active and inactive are the calls of the source. Unless noted, calls follow the shape of the full dose curve.
Experiments:
[1] = Cell Viability - Hek293 (AID 427;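 active = compounds whose dose-response curve shows a full or clear partial loss of cell viability, called from curve shape rather than a numeric limit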;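 also: potency is read from the fitted curve at half-maximal effect; cells exposed to compound for 40 hours at 37 °C before reading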); conditions: qHTS
Summary of the method: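 Luminescent ATP read-out (CellTiter-Glo, 20 min RT) after 40 hr compound exposure at 37 °C in complete medium. Signal normalized to DMSO (basal) and 100 uM tamoxifen (100% inhibition); concentration-response fitted with the standard Hill equation to give AC50.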

[2] = Cell Viability - N2a (AID 540; active = well fitted curve in the direction sought with a large enough effect; an effect the other way counts as inactive or inconclusive;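 also: cells exposed to compound for 40 h at 37 °C; nearly all actives have a fitted effect of over 45% in size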); conditions: N2a mouse neuroblastoma cell viability; activity change, negative = cytotoxicity: at 92.2 µM (top of the series)
Summary of the method: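 Luminescent ATP signal (CellTiter-Glo, 20 min at room temperature) served as the viability read-out after N2a cells were treated with compounds for 40 hours at 37 °C. Concentration-response data were fitted to the Hill equation for AC50.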

[3] = Cell Viability - H-4-II-E (AID 543; active = well fitted curve in the direction sought with a large enough effect; an effect the other way counts as inactive or inconclusive; also: nearly all actives have a fitted effect of over 35% in size); conditions: H-4-II-E rat hepatoma viability; series mostly up to 92.2 µM
Summary of the method: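 Luminescent ATP signal (CellTiter-Glo) served as the viability read-out, with cytotoxicity seen as a concentration-dependent ATP drop. Cells were treated for 40 hours in complete medium. AC50 values derive from Hill-equation modelling.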

[4] = target: Estrogen receptor (Homo sapiens) (UniProt P03372); experiment: qHTS assay for small molecule agonists of estrogen receptor alpha signaling (AID 588514); conditions: ER-alpha-UAS-bla HEK293, beta-lactamase ratio, 18 h; series mostly up to 76.8 µM; also: nearly all actives have a fitted effect of over 70% in size
Summary of the method: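 Cells were plated at 5000/well, incubated 4 hrs at 37 C, dosed with compound titration series, incubated 18 hrs at 37 C, loaded with CCF4 dye for 2 hrs at RT, then fluorescence was read.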

[5] = target: Glucocorticoid receptor (Homo sapiens) (UniProt P04150); experiment: qHTS assay for small molecule agonists of glucocorticoid receptor signaling (AID 588532; active = well fitted curve in the direction sought with a large enough effect in the signal ratio, with a control signal flat; the % refers to the signal ratio); conditions: HeLa MMTV-bla, beta-lactamase ratio, agonist, 18 h; stronger effect = higher value; percent of dexamethasone control, DMSO zero
Summary of the method: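 Quantitative HTS using CellSensor MMTV-bla HeLa cells in charcoal/dextran-treated serum; compounds tested up to 92 uM. After 18 h at 37 C, CCF4 dye reported reporter induction.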

[6] = target: Glucocorticoid receptor (Homo sapiens) (UniProt P04150); experiment: qHTS assay for small molecule antagonists of glucocorticoid receptor signaling (AID 588533; active = well fitted inhibition curve with a large enough effect in the signal ratio, with a control signal flat, not every such curve was filed as active; the % refers to the signal ratio;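 also: cells stimulated with 2 nM dexamethasone as agonist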); conditions: HeLa MMTV-bla, GRE beta-lactamase ratio, antagonist mode, 18 h; series mostly up to 76.8 µM
Summary of the method: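 Antagonist-mode qHTS: compound titrations added to GRE-bla HeLa cells, then dexamethasone 2 nM final; 18 h, 37 C. CCF4 FRET fluorescence normalized to dexamethasone and DMSO; IC50 from Hill fit.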

[7] = target: Peroxisome proliferator-activated receptor gamma (Homo sapiens) (UniProt P37231); experiment: qHTS assay for small molecule agonists of peroxisome proliferator-activated receptor gamma signaling (AID 588536; active = well fitted curve in the direction sought with a large enough effect in the signal ratio, with a control signal flat, not every such curve was filed as active; the % refers to the signal ratio); conditions: HEK293 PPARg-UAS-bla, beta-lactamase ratio, 16 h, percent of rosiglitazone response, DMSO as zero; series mostly up to 76.7 µM
Summary of the method: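 PPAR-gamma-UAS-bla HEK293 cells in medium with 1% charcoal/dextran-treated FBS were exposed to compounds for 16 h at 37 C. Beta-lactamase activity was read with CCF4 substrate (405 nm excitation, 460/530 nm emission).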

[8] = target: Peroxisome proliferator-activated receptor gamma (Homo sapiens) (UniProt P37231); experiment: qHTS assay for small molecule antagonists of peroxisome proliferator-activated receptor gamma signaling (AID 588537; active = well fitted inhibition curve with a large enough effect in the signal ratio, with a control signal flat, not every such curve was filed as active; the % refers to the signal ratio;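 also: reporter cells co-stimulated with 50 nM rosiglitazone agonist during compound treatment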); conditions: HEK293 PPARg-UAS-bla, beta-lactamase ratio, antagonist mode; series mostly up to 76.8 µM
Summary of the method: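 Antagonist mode, beta-lactamase reporter in HEK293; charcoal/dextran FBS 1%; 3000 cells/well, 37 C 6-6.5 h; cpd titration + rosiglitazone 50 nM final, 16 h 37 C; CCF4, 2 h RT; 460/530 nm; Hill fit → IC50, efficacy.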

[9] = target: Vitamin D3 receptor (Homo sapiens) (UniProt P11473); experiment: qHTS assay for small molecule antagonists of vitamin D receptor signaling (AID 588541); conditions: HEK293T VDR-UAS-bla, beta-lactamase ratio, antagonist mode; series mostly up to 76.7 µM;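 also: receptor activated by calcitriol during compound treatment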
Summary of the method: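 Antagonist-mode beta-lactamase reporter assay: HEK293T VDR-UAS-bla cells were exposed to titrated compound alongside 1-alpha,25-dihydroxyvitamin D3 at 3 nM final for 16 h. Values were normalized to the 50 nM agonist control and DMSO basal, with IC50 and efficacy from Hill equation fits.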

[10] = target: Vitamin D3 receptor (Homo sapiens) (UniProt P11473); experiment: qHTS assay for small molecule agonists of vitamin D receptor signaling (AID 588543); conditions: HEK293T VDR-UAS-bla, beta-lactamase ratio, 16 h; series mostly up to 76.8 µM
Summary of the method: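 Measured: β-lactamase reporter activity (CCF4, 405 nm excitation, 460/530 nm emission) in HEK293T VDR-UAS-bla cells after 16 h compound exposure at 37 °C. Normalization against 50 nM 1α,25-dihydroxyvitamin D3 and DMSO; Hill-fit EC50.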

[11] = qHTS assay for small molecule agonists of the antioxidant response element (ARE) signaling pathway (AID 651741; active = well fitted activation curve with a large enough effect in the signal ratio; the % refers to the signal ratio; also: potency is read from the fitted curve at half-maximal effect); conditions: HepG2 ARE-bla reporter, beta-lactamase FRET ratio, 16 h; series mostly up to 96 µM
Summary of the method: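 Quantitative HTS in HepG2 cells stably expressing an ARE-beta-lactamase reporter; 16 h compound exposure at 37 C, followed by 2 h room-temperature incubation with LiveBLAzer B/G FRET substrate and fluorescence measurement.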

[12] = qHTS assay for small molecule activators of the nuclear factor-kappa B (NF-kB) signaling pathway (AID 651749; active = well fitted activation curve with a large enough effect in the signal ratio; the % refers to the signal ratio); conditions: NF-kB-bla ME-180 cells, beta-lactamase FRET ratio, 16 h; stronger effect = higher value
Summary of the method: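 Readout: beta-lactamase reporter driven by an NF-kB response element, detected fluorescently as loss of FRET. Cells were the ME-180 line, treated 16 hr at 37C with pin-transferred compound.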

[13] = MultiTox-Fluor Cytotoxicity Assay - LYMP1-002 - Dead Cells (AID 960; active = well fitted curve in the direction sought with a large enough effect; an effect the other way counts as inactive or inconclusive; also: nearly all actives have a fitted effect of over 60% in size); conditions: LYMP1-002 lymphoblastoid cells, dead-cell protease fluorescence; series mostly up to 46.1 µM
Summary of the method: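 LYMP1-002 cells 2500/well; 5 hr 37 C pre-incubation; compound 16 hr 37 C; MultiTox-Fluor reagent 60 min RT; dead-cell fluor Ex/Em 485/520. Norm. to DMSO (0%) vs 15 uM tetraoctylammonium bromide (100%); Hill AC50.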

[14] = qHTS assay for small molecule antagonists of peroxisome proliferator-activated receptor delta signaling (AID 588535; active = well fitted inhibition curve with a large enough effect in the signal ratio, with a control signal flat, not every such curve was filed as active; the % refers to the signal ratio;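 as to max response: cells co-treated with a PPAR-delta agonist as stimulator during compound exposure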); conditions: HEK293T PPARd-UAS-bla, beta-lactamase FRET ratio, 18 h; 460 nm channel
Summary of the method: (§1)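 HEK293T PPAR-delta-UAS-bla cells, 4000/well, 2% charcoal/dextran FBS; 5 h 37 C; cpd titration; 18 h 37 C; CCF4 2 h RT; FI 460/530 nm; Hill fit → IC50, efficacy.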

[15] = target: Peroxisome proliferator-activated receptor delta (Homo sapiens) (UniProt Q03181); experiment: as above; conditions: HEK293T PPARd-UAS-bla, beta-lactamase FRET ratio, 18 h; series mostly up to 76.7 µM
Summary of the method: as §1

[16] = qHTS assay for small molecule antagonists of the retinoid-related orphan receptor gamma (ROR-gamma) signaling pathway - cell viability counter screen (AID 720652; active = well fitted curve in the direction sought with a large enough effect in the repeat runs; an effect the other way counts as inactive or inconclusive;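 also: compound exposure lasted 16 hr before ATP read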); conditions: RORgamma reporter cell line viability counter screen; series mostly up to 92.2 µM
Summary of the method: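 Luminescence from CellTiter-Glo after 30 min at room temperature reported cellular ATP as the cytotoxicity measure. Cells were the CHO reporter line with doxycycline-induced ROR-gamma expression, exposed to compound for 16 hr at 37 C.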

[17] = Cell Viability - MRC5 (AID 434); conditions: MRC5 lung fibroblast viability, qHTS;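 also: potency is read from the fitted curve at half-maximal effect; potency reflects cytotoxicity seen as loss of intracellular ATP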
Summary of the method: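 qHTS cytotoxicity in human lung fibroblast MRC5 cells; 40 hr treatment, 37 °C; cellular ATP by luciferase luminescence; DMSO = 0%, 100 uM tamoxifen = 100% inhibition; Hill-fit AC50.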

[18] = target: Mitogen-activated protein kinase 10 (Mus musculus) (UniProt Q61831); experiment: JNK3 AlphaScreen Assay (AID 530; active = well fitted curve in either direction with a large enough effect, not every such curve was filed as active;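 also: kinase came from lysate of stimulated human HepG2 cells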; also: potency is read from the fitted curve at half-maximal effect); conditions: JNK3 lysate, c-Jun phosphorylation; series mostly up to 57.1 µM
Summary of the method: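 Compound titrations were preincubated 15 minutes at room temperature with substrate, antibody and pre-activated JNK3-containing HepG2 lysate. Reactions were started with 10 uM ATP and stopped with EDTA-containing bead buffer for AlphaScreen detection.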

[19] = target: Bile acid receptor (Homo sapiens) (UniProt Q96RI1); experiment: qHTS assay for small molecule agonists of farnesoid X receptor signaling (AID 588527); conditions: HEK293T FXR-UAS-bla, beta-lactamase ratio, 16 h; stronger effect = higher value
Summary of the method: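 FXR-UAS-bla HEK293T, 10% dialyzed FBS; cpds up to 92 uM titration, 16 h 37 C; CCF4 dye 2 h RT; fluorescence. Normalized to chenodeoxycholic acid 100 uM (100%) and DMSO (0%); Hill fit gives EC50, efficacy.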

[20] = target: Peroxisome proliferator-activated receptor delta (Homo sapiens) (UniProt Q03181); experiment: qHTS assay for small molecule agonists of peroxisome proliferator-activated receptor delta signaling (AID 588534); conditions: HEK293T PPARdelta-UAS-bla, beta-lactamase ratio, 18 h; series mostly up to 76.7 µM
Summary of the method: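 Fluorescence from CCF4 substrate cleavage by beta-lactamase reporter, read 2 hrs at RT, measured agonist activity. Compounds were tested with 18 hrs exposure at 37 C. Concentration-response data fitted to Hill equation.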

Peroxisome proliferator-activated receptor gamma (Homo sapiens), sequence (P37231 whole entry, looked up): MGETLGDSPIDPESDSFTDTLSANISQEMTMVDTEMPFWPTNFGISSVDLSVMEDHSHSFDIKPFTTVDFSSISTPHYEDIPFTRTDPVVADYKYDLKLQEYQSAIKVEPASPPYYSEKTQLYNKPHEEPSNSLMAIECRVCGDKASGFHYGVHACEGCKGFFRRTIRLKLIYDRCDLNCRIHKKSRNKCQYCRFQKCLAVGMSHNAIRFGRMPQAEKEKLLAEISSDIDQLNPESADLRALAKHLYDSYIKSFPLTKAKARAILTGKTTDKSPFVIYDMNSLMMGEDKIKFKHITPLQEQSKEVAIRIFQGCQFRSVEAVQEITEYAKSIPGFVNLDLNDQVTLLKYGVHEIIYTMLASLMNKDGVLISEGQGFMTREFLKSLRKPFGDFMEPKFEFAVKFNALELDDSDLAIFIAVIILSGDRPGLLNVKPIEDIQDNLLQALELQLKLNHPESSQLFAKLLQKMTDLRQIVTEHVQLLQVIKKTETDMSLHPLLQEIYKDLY
Peroxisome proliferator-activated receptor delta (Homo sapiens), sequence (Q03181 whole entry, looked up): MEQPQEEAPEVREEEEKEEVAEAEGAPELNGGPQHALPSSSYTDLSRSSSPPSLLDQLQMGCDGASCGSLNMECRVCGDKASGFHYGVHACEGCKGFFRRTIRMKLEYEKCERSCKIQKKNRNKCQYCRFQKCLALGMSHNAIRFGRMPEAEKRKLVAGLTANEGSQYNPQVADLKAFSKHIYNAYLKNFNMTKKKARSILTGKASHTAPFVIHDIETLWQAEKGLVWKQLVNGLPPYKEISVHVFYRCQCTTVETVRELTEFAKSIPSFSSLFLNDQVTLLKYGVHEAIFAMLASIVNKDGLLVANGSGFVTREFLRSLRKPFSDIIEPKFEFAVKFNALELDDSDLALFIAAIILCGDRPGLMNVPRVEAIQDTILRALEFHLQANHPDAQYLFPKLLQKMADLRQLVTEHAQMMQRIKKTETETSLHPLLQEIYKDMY
Glucocorticoid receptor (Homo sapiens), sequence (P04150 whole entry, looked up): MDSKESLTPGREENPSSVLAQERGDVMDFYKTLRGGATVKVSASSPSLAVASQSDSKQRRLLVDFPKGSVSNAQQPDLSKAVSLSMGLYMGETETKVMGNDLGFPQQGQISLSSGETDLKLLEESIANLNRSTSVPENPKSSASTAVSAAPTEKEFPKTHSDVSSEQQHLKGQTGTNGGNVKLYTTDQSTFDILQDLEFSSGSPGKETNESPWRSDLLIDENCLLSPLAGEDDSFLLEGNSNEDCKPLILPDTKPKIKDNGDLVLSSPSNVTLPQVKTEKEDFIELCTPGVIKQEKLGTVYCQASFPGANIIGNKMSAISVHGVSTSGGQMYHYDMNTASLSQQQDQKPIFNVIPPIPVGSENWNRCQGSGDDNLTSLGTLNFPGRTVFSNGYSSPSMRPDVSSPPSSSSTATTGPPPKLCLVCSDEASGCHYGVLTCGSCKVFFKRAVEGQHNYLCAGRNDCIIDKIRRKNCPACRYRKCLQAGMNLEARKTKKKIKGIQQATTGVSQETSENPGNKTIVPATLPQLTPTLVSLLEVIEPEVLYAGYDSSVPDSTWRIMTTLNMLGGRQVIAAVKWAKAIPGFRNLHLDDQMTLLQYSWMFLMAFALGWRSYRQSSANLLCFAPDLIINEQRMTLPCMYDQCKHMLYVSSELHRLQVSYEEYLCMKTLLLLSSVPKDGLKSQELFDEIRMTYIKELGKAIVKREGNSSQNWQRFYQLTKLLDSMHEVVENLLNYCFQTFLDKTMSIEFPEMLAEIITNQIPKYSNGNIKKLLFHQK
Vitamin D3 receptor (Homo sapiens), sequence (P11473 whole entry, looked up): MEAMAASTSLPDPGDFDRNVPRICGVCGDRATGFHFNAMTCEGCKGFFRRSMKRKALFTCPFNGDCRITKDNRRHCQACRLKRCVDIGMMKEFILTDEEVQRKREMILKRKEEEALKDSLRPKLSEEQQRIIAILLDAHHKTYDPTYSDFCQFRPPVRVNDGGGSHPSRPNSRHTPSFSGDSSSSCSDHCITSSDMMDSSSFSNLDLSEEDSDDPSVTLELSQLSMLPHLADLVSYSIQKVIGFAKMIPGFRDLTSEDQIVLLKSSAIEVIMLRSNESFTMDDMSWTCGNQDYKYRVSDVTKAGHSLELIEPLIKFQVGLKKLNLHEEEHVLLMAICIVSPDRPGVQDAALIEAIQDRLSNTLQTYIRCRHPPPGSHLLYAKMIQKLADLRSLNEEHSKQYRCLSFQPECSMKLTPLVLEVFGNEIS
Bile acid receptor (Homo sapiens), sequence (Q96RI1 whole entry, looked up): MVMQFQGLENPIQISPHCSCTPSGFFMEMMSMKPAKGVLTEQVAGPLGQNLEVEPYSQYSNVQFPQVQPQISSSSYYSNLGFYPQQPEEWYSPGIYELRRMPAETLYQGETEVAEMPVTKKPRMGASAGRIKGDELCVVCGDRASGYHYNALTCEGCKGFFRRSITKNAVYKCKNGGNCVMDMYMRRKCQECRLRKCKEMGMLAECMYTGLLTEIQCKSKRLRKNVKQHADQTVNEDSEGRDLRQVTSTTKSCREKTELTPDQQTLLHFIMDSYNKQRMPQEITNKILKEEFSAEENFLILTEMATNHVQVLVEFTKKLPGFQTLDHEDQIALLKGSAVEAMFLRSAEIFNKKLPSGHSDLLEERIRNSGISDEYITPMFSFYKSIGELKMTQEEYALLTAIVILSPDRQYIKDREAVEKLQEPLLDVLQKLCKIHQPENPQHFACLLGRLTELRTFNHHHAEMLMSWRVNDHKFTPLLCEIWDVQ
Estrogen receptor (Homo sapiens), sequence (P03372 whole entry, looked up): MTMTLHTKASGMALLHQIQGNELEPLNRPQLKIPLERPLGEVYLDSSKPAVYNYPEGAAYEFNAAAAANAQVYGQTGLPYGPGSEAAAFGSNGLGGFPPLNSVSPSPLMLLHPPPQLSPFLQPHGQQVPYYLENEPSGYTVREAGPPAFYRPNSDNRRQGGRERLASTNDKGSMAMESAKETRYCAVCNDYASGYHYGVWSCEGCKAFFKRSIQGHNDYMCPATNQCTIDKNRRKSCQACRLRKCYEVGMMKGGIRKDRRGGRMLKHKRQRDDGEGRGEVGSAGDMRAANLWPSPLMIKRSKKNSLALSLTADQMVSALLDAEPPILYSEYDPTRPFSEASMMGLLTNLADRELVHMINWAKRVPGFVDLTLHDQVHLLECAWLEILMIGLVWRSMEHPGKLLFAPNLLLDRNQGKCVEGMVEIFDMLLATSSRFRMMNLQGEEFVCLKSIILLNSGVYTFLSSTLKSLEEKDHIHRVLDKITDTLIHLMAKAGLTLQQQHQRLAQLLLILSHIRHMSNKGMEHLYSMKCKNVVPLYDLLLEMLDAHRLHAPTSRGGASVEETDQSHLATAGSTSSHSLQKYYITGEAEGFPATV

| SMILES | Potency [1] | Potency [2] | Potency [3] | Potency [4] | activation [5] | outcome [6] | outcome [7] | Potency [8] | outcome [9] | outcome [10] | Potency [11] | activation [12] | Potency [13] | max response [14] | outcome [15] | Potency [16] | Potency [17] | Potency [18] | activation [19] | outcome [20] |
| --- | --- | --- | --- | --- | --- | --- | --- | --- | --- | --- | --- | --- | --- | --- | --- | --- | --- | --- | --- | --- |
| CCCCCOC(=O)c1ccccc1C(=O)OCCCCC | > 92 µM (inactive) | inactive | inactive | inactive | 5.29% (inactive) and -3.67% (inactive) | inactive | inactive | inactive | inactive | inactive | inactive | 1.01% (inactive) and -1.21% (inactive) |  |  |  |  |  |  |  |  |
| ClCCBr | > 92 µM (inactive) | inactive | inactive | inactive |  |  | inactive | inactive |  |  | inactive | 0.431% (inactive) | inactive | -34.3% | inactive | inactive |  |  |  |  |
| C=COC(C)=O |  |  | inactive |  |  |  |  |  | inactive |  |  | -0.411% (inactive) |  |  |  | inactive | > 92 µM (inactive) | inactive |  |  |
| CCOS(C)(=O)=O | > 92 µM (inactive) | inactive |  |  |  |  | inactive |  | inactive | inactive |  | 0.8% (inactive) | inactive | -10.7% | inactive | inactive |  |  | 1.7% (inactive) | inactive |
| c1ccc(NNc2ccccc2)cc1 |  | inactive | inactive |  | 1.14% (inactive) and -8.47% (inactive) | inactive |  |  | inactive | inactive | inactive | 0.182% (inactive) and 3.71% (inactive) | inactive | 13.2% and 5.7% | inactive |  | > 92 µM (inactive) | inactive | 1.06% (inactive) and 0.0431% (inactive) | inactive |
| O=[N+]([O-])c1ccccc1O |  |  | inactive |  | 0.494% (inactive) | inactive | inactive | inactive |  |  |  |  | inactive |  |  |  | > 92 µM (inactive) | inactive |  |  |
| Nc1cc(Cl)cc(Cl)c1 |  | inactive | inactive |  |  |  | inactive | inactive | inactive | inactive |  | 0.8% (inactive) |  | -13.8% | inactive | inactive | > 92 µM (inactive) | inactive | -0.351% (inactive) | inactive |
| CC(C)C#N |  | inactive |  |  | 1.53% (inactive) | inactive | inactive | inactive |  |  |  | -0.872% (inactive) | inactive | -11.5% | inactive | inactive | > 92 µM (inactive) | inactive |  | inactive |
| Cc1ccc2c(c1N)C(=O)c1ccccc1C2=O | > 92 µM (inactive) |  |  |  | -11.3% (inactive) and -4.68% (inactive) | inactive | inactive | inactive |  |  | 21.1 µM (active) and 17.2 µM (active) | 0.359% (inactive) and 2.04% (inactive) |  |  |  |  | > 92 µM (inactive) | 3.98 µM (active) | -0.569% (inactive) and 1.06% (inactive) | inactive |

Source: PubChem BioAssay (NCATS)
